Experimental findings from PubChem BioAssay AID1159580 (chemical genetic matrix, 2015) are described below.

A short description of the experiment: chemical genetic growth profiling, strain panel (AID 1159580).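 Further: tested at 20 µM; growth read once vehicle control cultures reached saturation at 30 °C; 1 = growth at the plate median or of vehicle wells; lower values mean less growth of the strain.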 The settings on record: S. cerevisiae deletion strains, growth OD.

Hit rate of the full screen: of about 5,500 compounds, about 2,000 (36%) were called active. Inconclusive results (about 18%) are left out. Some of the results follow. Unmarked numbers belong to inactive results. No stated cut-off is given here; in the data, active means normalized growth mostly below about 0.91 (no sharp cut-off); inconclusive means no clear call, values can overlap the other calls; inactive means mostly above about 0.92.

In the case of `O=C(CCCN1CCC(O)(c2cccc(C(F)(F)F)c2)CC1)c1ccc(F)cc1`, the normalized growth by setting is: (locus YAL013W, strain DEP1, active compounds read low) 0.832 (active); (locus YAL040C, strain CLN3, active compounds read low) 1.01; (locus YCL061C, strain MRC1 (second series), active compounds read low) 0.974; (locus YDR363W, strain ESC2, active compounds read low) 0.851 (active); (locus YER002W, strain NOP16, active compounds read low) 1.03; (locus YGR078C, strain PAC10, active compounds read low) 0.985. For the same compound, the normalized growth runs as follows: (locus YMR307W, strain GAS1, active compounds read low) 0.818 (active); (locus YNL153C, strain GIM3, active compounds read low) 0.961; (locus YNL197C, strain WHI3, active compounds read low) 1.05; (locus YNL224C, strain SQS1, active compounds read low) 1.13 [resistant] (active); (locus YNL322C, strain KRE1, active compounds read low) 0.882 (active); (locus YOR083W, strain WHI5 (second series), active compounds read low) 1.04.

On to `NC(=O)C1(N2CCCCC2)CCN(CCCC(=O)c2ccc(F)cc2)CC1`, for which the normalized growth runs as follows: (locus YHR030C, strain SLT2, active compounds read low) 1.04; (locus YHR079C, strain IRE1, active compounds read low) 1.02; (locus YJL095W, strain BCK1, active compounds read low) 0.99; (locus YJR066W, strain TOR1, active compounds read low) 0.968; (locus YLR113W, strain HOG1, active compounds read low) 0.981; (locus YNL183C, strain NPR1, active compounds read low) 0.959. Besides, the normalized growth is, setting by setting: (locus YOR231W, strain MKK1, active compounds read low) 1.01; (locus YPL256C, strain CLN2, active compounds read low) 0.988.
